What all share (details): Compound concentration 20.0 uM
Assay [1] has as its target Tyrosine-protein kinase ABL1 (Homo sapiens) (UniProt P00519).
Assay [2] has as its target Bromodomain-containing protein 4 (Homo sapiens) (UniProt O60885).
For assay [3], the target named is Cyclin-dependent kinase 2 (Homo sapiens) (UniProt P24941).
For assay [4], the target named is Casein kinase I isoform delta (Homo sapiens) (UniProt P48730).
Assay [5] concerns the target Glycogen synthase kinase-3 beta (Homo sapiens) (UniProt P49841).
Assay [6] addresses Mitogen-activated protein kinase 1 (Homo sapiens) (UniProt P28482).
Assay [7] has as its target T1, Aurora kinase A (Homo sapiens) (UniProt O14965).
T1 sequence (whole entry): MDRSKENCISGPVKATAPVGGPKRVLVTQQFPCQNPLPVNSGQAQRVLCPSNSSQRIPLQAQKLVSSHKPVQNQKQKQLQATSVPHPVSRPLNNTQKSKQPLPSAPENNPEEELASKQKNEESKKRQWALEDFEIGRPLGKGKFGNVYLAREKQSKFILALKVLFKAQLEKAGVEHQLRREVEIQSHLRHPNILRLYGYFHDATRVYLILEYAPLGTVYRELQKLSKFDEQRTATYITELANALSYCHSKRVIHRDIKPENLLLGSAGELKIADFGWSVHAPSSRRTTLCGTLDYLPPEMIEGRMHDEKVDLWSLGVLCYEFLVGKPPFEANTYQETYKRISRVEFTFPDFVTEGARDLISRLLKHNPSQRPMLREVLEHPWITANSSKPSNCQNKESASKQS

Assay [8] addresses T2, Transcription intermediary factor 1-alpha (Homo sapiens) (UniProt O15164).
T2 sequence (whole entry): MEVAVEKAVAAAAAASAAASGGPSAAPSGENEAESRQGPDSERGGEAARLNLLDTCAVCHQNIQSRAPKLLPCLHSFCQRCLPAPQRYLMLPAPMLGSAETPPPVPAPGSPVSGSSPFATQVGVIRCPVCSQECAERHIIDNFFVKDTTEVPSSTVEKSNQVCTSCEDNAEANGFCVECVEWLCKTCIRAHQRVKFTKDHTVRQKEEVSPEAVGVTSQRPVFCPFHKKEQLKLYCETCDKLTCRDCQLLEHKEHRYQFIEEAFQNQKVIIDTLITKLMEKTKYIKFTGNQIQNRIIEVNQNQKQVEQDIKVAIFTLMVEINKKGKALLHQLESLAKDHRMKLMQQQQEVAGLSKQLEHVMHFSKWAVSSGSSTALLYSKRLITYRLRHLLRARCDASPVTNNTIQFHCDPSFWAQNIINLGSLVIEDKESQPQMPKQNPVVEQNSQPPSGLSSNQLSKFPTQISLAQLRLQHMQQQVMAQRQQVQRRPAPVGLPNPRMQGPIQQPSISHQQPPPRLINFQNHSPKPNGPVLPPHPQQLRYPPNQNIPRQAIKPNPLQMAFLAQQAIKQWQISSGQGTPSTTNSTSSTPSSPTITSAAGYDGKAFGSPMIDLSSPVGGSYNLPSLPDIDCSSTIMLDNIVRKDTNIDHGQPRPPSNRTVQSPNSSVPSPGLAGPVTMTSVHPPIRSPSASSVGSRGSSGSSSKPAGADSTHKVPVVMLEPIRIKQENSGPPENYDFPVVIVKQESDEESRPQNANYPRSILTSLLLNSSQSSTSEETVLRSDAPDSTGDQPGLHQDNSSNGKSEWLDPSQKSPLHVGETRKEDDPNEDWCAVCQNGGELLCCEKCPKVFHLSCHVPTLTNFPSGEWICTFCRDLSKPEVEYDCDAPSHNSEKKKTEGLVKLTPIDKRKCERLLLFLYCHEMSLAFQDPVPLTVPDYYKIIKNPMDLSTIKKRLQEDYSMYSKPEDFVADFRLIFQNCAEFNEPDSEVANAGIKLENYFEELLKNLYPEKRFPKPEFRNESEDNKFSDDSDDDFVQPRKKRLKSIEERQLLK

Mitogen-activated protein kinase 1 (Homo sapiens), sequence (P28482 whole entry): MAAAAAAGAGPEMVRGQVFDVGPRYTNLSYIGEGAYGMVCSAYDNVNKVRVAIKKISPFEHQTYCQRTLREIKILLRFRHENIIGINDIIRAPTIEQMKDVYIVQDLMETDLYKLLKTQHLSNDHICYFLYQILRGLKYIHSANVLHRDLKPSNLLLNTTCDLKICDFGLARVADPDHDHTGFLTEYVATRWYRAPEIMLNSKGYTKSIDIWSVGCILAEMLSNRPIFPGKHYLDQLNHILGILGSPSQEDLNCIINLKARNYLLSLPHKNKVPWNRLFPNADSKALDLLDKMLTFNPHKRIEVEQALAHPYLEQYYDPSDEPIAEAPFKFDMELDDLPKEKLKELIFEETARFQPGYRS
Glycogen synthase kinase-3 beta (Homo sapiens), sequence (P49841 whole entry, looked up): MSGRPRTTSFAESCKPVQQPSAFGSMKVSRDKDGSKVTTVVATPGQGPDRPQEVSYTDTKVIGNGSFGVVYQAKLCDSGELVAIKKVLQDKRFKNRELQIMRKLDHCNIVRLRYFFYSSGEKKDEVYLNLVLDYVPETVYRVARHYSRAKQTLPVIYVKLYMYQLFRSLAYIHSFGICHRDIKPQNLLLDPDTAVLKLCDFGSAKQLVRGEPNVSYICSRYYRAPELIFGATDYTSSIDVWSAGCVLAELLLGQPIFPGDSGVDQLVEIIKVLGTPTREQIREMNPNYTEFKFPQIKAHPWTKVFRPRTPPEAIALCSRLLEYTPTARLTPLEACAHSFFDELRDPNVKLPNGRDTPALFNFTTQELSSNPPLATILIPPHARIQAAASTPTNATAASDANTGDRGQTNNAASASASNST
Casein kinase I isoform delta (Homo sapiens), sequence (P48730 whole entry, looked up, canonical isoform): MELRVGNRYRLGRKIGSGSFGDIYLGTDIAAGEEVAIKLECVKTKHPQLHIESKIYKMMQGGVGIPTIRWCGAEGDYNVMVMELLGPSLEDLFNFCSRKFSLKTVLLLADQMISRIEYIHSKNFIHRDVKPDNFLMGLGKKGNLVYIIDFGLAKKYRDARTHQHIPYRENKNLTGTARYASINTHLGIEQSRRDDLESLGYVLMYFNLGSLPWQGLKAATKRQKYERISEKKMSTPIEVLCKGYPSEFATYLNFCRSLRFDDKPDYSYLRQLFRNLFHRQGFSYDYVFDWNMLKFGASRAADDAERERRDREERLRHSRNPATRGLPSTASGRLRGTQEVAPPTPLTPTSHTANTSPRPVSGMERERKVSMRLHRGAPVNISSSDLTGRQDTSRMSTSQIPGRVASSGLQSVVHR
Tyrosine-protein kinase ABL1 (Homo sapiens), sequence (P00519 whole entry): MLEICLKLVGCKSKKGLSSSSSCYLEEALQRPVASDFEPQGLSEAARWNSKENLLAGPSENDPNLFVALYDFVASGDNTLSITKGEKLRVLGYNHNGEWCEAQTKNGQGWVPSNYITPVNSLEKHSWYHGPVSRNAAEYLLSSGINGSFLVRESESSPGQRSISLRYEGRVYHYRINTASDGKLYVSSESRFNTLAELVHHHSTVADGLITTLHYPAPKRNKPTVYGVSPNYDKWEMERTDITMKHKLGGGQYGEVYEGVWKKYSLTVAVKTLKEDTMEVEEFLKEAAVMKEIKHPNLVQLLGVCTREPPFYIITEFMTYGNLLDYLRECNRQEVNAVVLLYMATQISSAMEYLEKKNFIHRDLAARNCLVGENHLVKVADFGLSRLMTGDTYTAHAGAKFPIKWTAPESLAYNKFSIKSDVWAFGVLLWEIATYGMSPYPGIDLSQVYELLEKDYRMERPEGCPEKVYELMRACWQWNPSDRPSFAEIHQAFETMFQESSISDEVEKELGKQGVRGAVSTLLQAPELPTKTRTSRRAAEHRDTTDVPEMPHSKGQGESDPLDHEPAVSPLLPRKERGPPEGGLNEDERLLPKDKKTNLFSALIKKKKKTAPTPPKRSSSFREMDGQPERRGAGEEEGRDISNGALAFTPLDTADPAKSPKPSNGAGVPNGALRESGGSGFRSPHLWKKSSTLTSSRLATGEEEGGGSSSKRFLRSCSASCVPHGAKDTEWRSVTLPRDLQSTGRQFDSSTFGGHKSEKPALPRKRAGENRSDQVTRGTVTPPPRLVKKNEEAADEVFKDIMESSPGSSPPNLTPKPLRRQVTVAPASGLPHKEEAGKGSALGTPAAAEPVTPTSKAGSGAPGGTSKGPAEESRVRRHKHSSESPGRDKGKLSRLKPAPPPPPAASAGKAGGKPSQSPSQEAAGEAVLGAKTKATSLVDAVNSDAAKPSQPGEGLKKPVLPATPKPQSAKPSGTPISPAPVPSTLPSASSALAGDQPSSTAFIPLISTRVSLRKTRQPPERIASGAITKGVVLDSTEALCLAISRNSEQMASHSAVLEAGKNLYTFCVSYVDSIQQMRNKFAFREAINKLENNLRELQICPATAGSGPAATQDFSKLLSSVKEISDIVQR

Usually ΔTm stands for the change in melting temperature against a reference sample. Regarding `CCN1C(C)(C)CC(Oc2ccc(C(=O)Nc3ccc(NC(=O)Nc4cc(C(C)(C)C)on4)cc3)nc2)CC1(C)C`, the shift in melting temperature (ΔTm) in assay [1] is 1.14 °C; in assay [2] it was -1.48 °C; in assay [3] it was 0.38 °C; in assay [4], 0.21 °C; in assay [5] it was 0.25 °C; in assay [6], -3.48 °C. Besides, the thermal shift (ΔTm) in assay [7] is 0.68 °C; in assay [8], -0.32 °C.

Regarding `C[C@@H]1CN(c2nccc(Nc3ccc4c(c3)n(CCC(C)(C)O)c(=O)n4C)n2)C[C@H](C)C1(F)F`, the ΔTm is 1.46 °C in assay [1]; -1.76 °C in assay [2]; 3.21 °C in assay [3]; -0.23 °C in assay [4]; -0.32 °C in assay [5]; -7.23 °C in assay [6]. Moreover, the ΔTm was -2.03 °C in assay [7] and -1.14 °C in assay [8].

On to `COc1ccc(-c2c(-c3ccc(C#N)c(F)c3)nc(N3CCC(N)CC3)n(C)c2=O)cc1F`, for which the ΔTm was 0.65 °C in assay [1]; -3.53 °C in assay [2]; 0 °C in assay [3]; 0 °C in assay [4]; -0.33 °C in assay [5]; 0.2 °C in assay [6]. The ΔTm was -2.24 °C in assay [7] and -0.36 °C in assay [8].

As for `O=c1[nH]c(CS[C@H]2CC[C@H](O)CC2)nc2cc(OCC3CC3)cc(F)c12`, the thermal shift (ΔTm) in assay [1] is 0.58 °C; in assay [2], -1.62 °C; in assay [3], -0.32 °C; in assay [4] it was -5.43 °C; in assay [5], 0 °C; in assay [6] it was 0.1 °C. In addition, the figures for the ΔTm in assay [7] and in assay [8] were -0.76 °C and -0.56 °C, respectively.

With `Cc1ncsc1-c1ccc([C@H](C)NC(=O)[C@@H]2C[C@@H](O)CN2C(=O)[C@@H](NC(=O)COCCCOCCNC(=O)C[C@@H]2N=C(c3ccc(Cl)cc3)c3c(sc(C)c3C)-n3c(C)nnc32)C(C)(C)C)cc1`, the ΔTm is -0.44 °C in assay [1]; 7 °C in assay [2]; -3.66 °C in assay [3]; 0.48 °C in assay [4]; 0 °C in assay [5]; 0 °C in assay [6]. The ΔTm in assay [7] is 0 °C; in assay [8], -3.36 °C.

As to `COc1ccc(-c2ccc(-c3cn(C(=O)N4CCCCC4c4ccccc4)nn3)cc2)cc1` (stereo not drawn), the ΔTm in assay [1] was 0.38 °C; in assay [2], -2.64 °C; in assay [3] it was 0.04 °C; in assay [4], -0.53 °C; in assay [5], -1.61 °C; in assay [6] it was -0.45 °C. For the same compound, the figures for the ΔTm in assay [7] and in assay [8] were -1.09 °C and -0.5 °C, respectively.

Turning to `CCn1c(=S)[nH]c2cc3c(NCc4ccccc4N4CCC(CO)CC4)ncnc3cc21`, the ΔTm is 0.75 °C in assay [1]; 4.86 °C in assay [2]; -0.14 °C in assay [3]; 0.33 °C in assay [4]; -0.82 °C in assay [5]; 0.17 °C in assay [6]. In addition, the ΔTm in assay [7] was -1.92 °C; in assay [8] it was -0.23 °C.

Turning to `CCCCCCNC(=O)n1cc(Cl)c(=O)n(C(=O)OCC(C)C)c1=O`, the ΔTm was 0.44 °C in assay [1]; -0.35 °C in assay [2]; 0.16 °C in assay [3]; -0.34 °C in assay [4]; -0.76 °C in assay [5]; -0.05 °C in assay [6]. The ΔTm in assay [7] is -0.58 °C; in assay [8] it was 0.93 °C.

For the compound `CCCCCCCCCCCCC/C=C/[C@@H](O)[C@H](CO)NC(=O)CCl`, the ΔTm is 0.07 °C in assay [1]; -0.55 °C in assay [2]; -0.22 °C in assay [3]; 2.15 °C in assay [4]; -0.08 °C in assay [5]; 1.33 °C in assay [6]. The ΔTm was 0.17 °C in assay [7] and -0.39 °C in assay [8].

For `C[C@@H]1CN(c2ncc(Cl)c(Nc3ccc4c(c3)n(CCC(C)(C)O)c(=O)n4C)n2)C[C@H](C)C1(F)F`, the ΔTm in assay [1] was -0.67 °C; in assay [2], 0.35 °C; in assay [3] it was 1.82 °C; in assay [4] it was -0.69 °C; in assay [5], 4.11 °C; in assay [6] it was -8.12 °C. In addition, the shift in melting temperature (ΔTm) came to 4 °C in assay [7] and 2.58 °C in assay [8].

For the compound `Cn1ncc(-c2nn(C)c3ncnc(N4CCC4)c23)c1-c1ccc(C(F)(F)F)cc1`, the ΔTm in assay [1] is 0.03 °C; in assay [2] it was -2.92 °C; in assay [3], -1.77 °C; in assay [4], -0.3 °C; in assay [5] it was -1.09 °C; in assay [6], 0.4 °C. Moreover, the figures for the ΔTm in assay [7] and in assay [8] were -2.16 °C and -2.31 °C, respectively.

Turning to `CCc1c(C)nc(-c2ccc(Cl)s2)nc1Nc1ccc(CC(=O)O)cc1`, the ΔTm in assay [1] is 0.97 °C; in assay [2], -2.77 °C; in assay [3], 0.44 °C; in assay [4] it was -0.04 °C; in assay [5], 0 °C; in assay [6], 0.51 °C. Besides, the thermal shift (ΔTm) was -0.9 °C in assay [7] and 1.46 °C in assay [8].

For the compound `Cc1nccn1CC1CCc2c(c3ccccc3n2C)C1=O` (stereo not drawn), the ΔTm in assay [1] is 0.4 °C; in assay [2], -1.31 °C; in assay [3] it was -0.09 °C; in assay [4], -0.21 °C; in assay [5] it was -0.4 °C; in assay [6], 0.1 °C. Also, the thermal shift (ΔTm) in assay [7] was -1.95 °C; in assay [8], 0.35 °C.

Regarding `CC(C)(C)C1CCN(C(=O)n2ncc(C(O)(c3ccccc3)c3ccccc3)n2)CC1`, the ΔTm is -2.72 °C in assay [1]; -5.41 °C in assay [2]; -2.83 °C in assay [3]; 0.67 °C in assay [4]; -5.44 °C in assay [5]; 0.52 °C in assay [6]. Also, the figures for the ΔTm in assay [7] and in assay [8] were -4.85 °C and -0.34 °C, respectively.

For `C[C@H](c1nc2c(cnn2C2CCOCC2)c(=O)[nH]1)N1CC(Oc2ccccc2)C1`, the ΔTm in assay [1] was 0.76 °C; in assay [2] it was -2.52 °C; in assay [3], 0.6 °C; in assay [4], -0.29 °C; in assay [5] it was 3.31 °C; in assay [6], 0.49 °C. In addition, the ΔTm in assay [7] was -1.78 °C; in assay [8], 0.73 °C.

As for `O=C(NCc1ncccc1F)c1coc(CCNCCc2nc3ccccc3[nH]2)n1`, the ΔTm is 0.46 °C in assay [1]; -3.66 °C in assay [2]; -0.13 °C in assay [3]; -0.23 °C in assay [4]; -0.87 °C in assay [5]; -0.05 °C in assay [6]. For the same compound, the ΔTm is -2.57 °C in assay [7] and -0.59 °C in assay [8].

These data come from ChEMBL document CHEMBL5724796, “Tm Shift (DSF) assay results for EUbOPEN Chemogenomics Library” (2024).
